Assay [1] is described as follows: Confirmatory screen GU Rhodamine qHTS for Zika virus inhibitors qHTS (AID 1347157). Further: nearly all actives have a fitted effect of over 70% in size. Further: potency means the concentration at half of the fitted maximal effect.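 On activity change, negative = inhibition: plate controls were no-inhibitor wells for no effect and no-enzyme wells for full effect.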 The essentials: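 Unlinked NS2B/NS3, 25 nM; Rhod110 peptide, 1.5 microM; compounds, up to 114 microM. Reaction run 15 min at RT in 10 mM Tris-HCl pH 8.0, 0.01% Tween 20; kinetic fluorescence change fitted with a 4-parameter Hill model.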
For orientation: Quantitative high-throughput screening tests each substance at several concentrations.

Assay [2] in a line: ZIKV-mCherry secondary qHTS for Zika virus inhibitors (AID 1347158). Further: top concentration of the series differs between compounds. Summed up:
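After overnight seeding at 37 °C, Vero cells receive compound and then ZIKV-mCherry (MOI 1). Following 48-72 h infection, cells are fixed, counterstained with Hoechst, and imaged; percent infected cells is derived from an mCherry intensity cut-off of 450 RFU.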

A short description of assay [3]: Confirmatory screen NINDS Rhodamine qHTS for Zika virus inhibitors (AID 1347161). Further: nearly all actives have a fitted effect of over 60% in size. Further: potency means the concentration at half of the fitted maximal effect.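 On activity change, negative = inhibition: purified Zika NS2B-NS3 protease with linked NS2B cofactor domain and Rhodamine110 peptide substrate; plate controls were no-inhibitor control for no effect and no-enzyme control for full effect.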 Summed up: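 Rhodamine110-peptide cleavage (1.5 µM substrate) by 25 nM linked NS2B-NS3 enzyme at pH 8.0 (Tris, Tween 20), after 15 min RT preincubation with compounds; 15-min fluorescence change normalized to controls and Hill-fitted.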
The subject of assay [4] is Zika virus NS2B-NS3 protease (linked). Put plainly: 384 well plate NINDS AMC confirmatory qHTS for Zika virus inhibitors (AID 1347163). Further: nearly all actives have a fitted effect of over 50% in size. Further: potency means the concentration at half of the fitted maximal effect.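 On activity change, negative = inhibition: linked protease at 5 30 or 60 nM final depending on run; fluorescence of AMC released from Ac-VKTGKR-AMC peptide cleaved by the protease; top concentration of the series differs between compounds; 0% = no-inhibitor control and -100% = no-enzyme control.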 The essentials: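 Linked protease 5/30/60 nM final; cpds up to 1 mM final, ~15 min preinc. Substrate Ac-VKTGKR-AMC 30 microM final. RT, dark, 25 min; FI ex 355/em 460; normalized to no-enzyme/no-inhibitor ctrls.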
The test system of assay [5] is Zika virus NS2B-NS3 protease (linked construct). Description: 384 well plate NINDS Rhodamine confirmatory qHTS for Zika virus inhibitors (AID 1347164). Further: nearly all actives have a fitted effect of over 65% in size. Further: potency means the concentration at half of the fitted maximal effect.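 On activity change, negative = inhibition: top concentration of the series differs between compounds; plate controls were no-inhibitor control for no effect and no-enzyme control for full effect.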 Summed up:
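Compounds are incubated about 15 minutes with linked protease (5, 30 or 60 nM final). Rhodamine 110-tagged Ac-LKRR substrate (10 microM final) is added and fluorescence measured after 25 minutes.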

Assay [6] can be described thus: Tertiary RLuc qRT-PCR qHTS assay for Zika virus inhibitors (AID 1347169). Further: top concentration of the series differs between compounds; on the % scale 0 is the no-effect control and ±100 the full control effect; nearly all actives have a fitted effect of over 55% in size. Summed up:
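Orthogonal cell-based infection assay using recombinant ZIKV-RLuc (Cambodian) in Vero cells; compound added prior to virus at MOI 1-2. Incubation lasts 48-72 hrs at 37 degrees C before live-cell Renilla substrate is added and luminescence measured.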
In general terms: Quantitative PCR measures a nucleic acid by following its amplification.

Assay [7] addresses Calcium and integrin-binding protein 1 (Homo sapiens) (UniProt Q99828). Description: Primary qHTS for Identification of Calcium Integrin Binding Protein 1 (CIB1) Competitor (AID 1508620).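 Further: GST tagged CIB1 binding a fluorescein labelled alphaIIb integrin peptide tracer; top concentration of the series differs between compounds; on the % scale 0 is the no-effect control and ±100 the full control effect.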 Summed up: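 Fluorescence polarization competition: CIB1-GST (1 uM final) preincubated with compound 15 min at room temperature, then FITC-labeled alphaIIb peptide (100 nM final) added for another 15 min. Polarization read at Ex 480/Em 540.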

In assay [8] the target is Cytochrome P450 3A4 (Homo sapiens) (UniProt P08684). Put plainly: qHTS Assay for Inhibitors and Substrates of Cytochrome P450 3A4 (AID 884). Further: potency means the concentration at half of the fitted maximal effect; nearly all actives have a fitted effect of over 50% in size. The essentials:
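20 nM human CYP3A4 with 25 uM Luciferin-PPXE (at KM) in 200 mM KPO4, preincubated 10 min with compound; NADPH regeneration started a 60 min RT reaction. Luciferin detected by luminescence, normalized to 57 uM ketoconazole as full inhibition.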

Assay [9] has the same target. Put plainly: qHTS Assay for Activators of Cytochrome P450 3A4 (AID 885). Further: nearly all actives have a fitted effect of over 65% in size. Summed up: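 Human CYP3A4 (20 nM) with Luciferin-PPXE at 25 uM (its KM) in 200 mM KPO4; 10 min compound preincubation, then NADPH regeneration and 60 min reaction at RT. Luciferin read by luminescence; normalized to 57 uM ketoconazole full inhibition.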
Assay [10] in a line: Confirmation and Secondary Assay for Modulators of Hemoglobin Beta Chain Splicing at IVS2 654 locus (AID 910). Further: % of control where 0% means no effect. Summed up:
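HeLa cells stably carrying EGFP interrupted by mutant beta-globin IVS2-654 intron (CMV-driven) were treated with compound for 2 days at 37C; corrected splicing was scored as total peak GFP intensity per well (488 nm excitation, 500-520 nm emission).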

A short description of assay [11]: Confirmation and Secondary Assay for Modulators of Hemoglobin Beta Chain Splicing at IVS2 705 locus (AID 930).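 Further: HeLa cells stably expressing the EGFP-705 splicing reporter; GFP fluorescence per well restored by corrected splicing of the IVS2-705 intron in EGFP; % of control where 0% means no effect.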 Summed up: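 HeLa cells stably carrying EGFP interrupted by mutant beta-globin intron 2 (IVS2-705) treated 2 days at 37C with compound; 500 nM antisense PNA as control. Correct splicing read as total peak GFP intensity per well by laser-scanning cytometry.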

A short description of assay [12]: qHTS Assay for Lipid Storage Modulators (AID 1519; calls by dose curve; on activity change, negative = inhibition: on the % scale 0 is the no-effect control and ±100 the full control effect). The note with it: Drosophila S3 cells, BODIPY lipid droplet/cell ratio, laser cytometry, cells loaded with oleic acid. Summed up:
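Cells seeded at 5,000 per well were treated with compounds over a concentration series and loaded with oleic acid (400 uM, as added). Lipid droplet fluorescence (488 nm excitation, 500-530 nm channel) was read by laser-scanning cytometry and normalized to 20 uM Triacsin C.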

Assay [13] concerns the target Ubiquitin carboxyl-terminal hydrolase 1 (Homo sapiens) (UniProt O94782). Put plainly: Inhibitors of USP1/UAF1: Pilot qHTS (AID 504865). Further: potency means the concentration at half of the fitted maximal effect; nearly all actives have a fitted effect of over 35% in size. Summed up:
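Kinetic fluorescence assay: 1nM USP1/UAF1, 15 min compound preincubation, then 150nM Ub-Rho; 480/540 nm.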

The test system of assay [14] is Zika virus NS2B-NS3 protease. Put plainly: Primary screen GU AMC qHTS for Zika virus inhibitors (AID 1347154).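 Further: 0% = no-inhibitor control and -100% = no-enzyme control; nearly all actives have a fitted effect of over 70% in size.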 The essentials:
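Unlinked Zika NS2B hydrophilic domain/NS3 protease domain noncovalent complex (25 nM final) in 10 mM Tris-HCl pH 8.0, 0.01% Tween 20, with AMC peptide substrate. Fluorescence (ex 340, em 450 nm) change over 15 min, room temperature; percent inhibition fitted to 4-parameter Hill equation.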

Records with an inconclusive call do not appear. Activity calls are given as the source filed them. Unless noted, the call rests on the fitted dose curve; in most records, active means well fitted curve in the direction sought with a large enough effect; inconclusive means small, poorly fitted or top-dose-only effect, or another doubt; inactive means no such curve, though single readings can be large; an effect the other way counts as inactive or inconclusive.

Cytochrome P450 3A4 (Homo sapiens), sequence (P08684 whole entry, looked up): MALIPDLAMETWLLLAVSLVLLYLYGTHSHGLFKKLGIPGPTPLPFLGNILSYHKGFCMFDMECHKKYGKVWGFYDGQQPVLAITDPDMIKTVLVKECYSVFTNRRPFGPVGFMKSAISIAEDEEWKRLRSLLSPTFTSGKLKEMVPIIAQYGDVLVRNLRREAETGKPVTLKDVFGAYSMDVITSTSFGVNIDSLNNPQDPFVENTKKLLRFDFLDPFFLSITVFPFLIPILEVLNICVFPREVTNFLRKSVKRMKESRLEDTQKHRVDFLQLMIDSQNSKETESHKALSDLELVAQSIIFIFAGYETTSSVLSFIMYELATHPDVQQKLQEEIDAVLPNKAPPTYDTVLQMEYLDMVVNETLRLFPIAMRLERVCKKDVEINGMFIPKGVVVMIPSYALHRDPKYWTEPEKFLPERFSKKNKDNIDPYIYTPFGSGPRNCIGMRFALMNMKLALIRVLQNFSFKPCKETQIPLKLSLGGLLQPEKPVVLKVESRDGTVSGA
Calcium and integrin-binding protein 1 (Homo sapiens), sequence (Q99828 whole entry, looked up): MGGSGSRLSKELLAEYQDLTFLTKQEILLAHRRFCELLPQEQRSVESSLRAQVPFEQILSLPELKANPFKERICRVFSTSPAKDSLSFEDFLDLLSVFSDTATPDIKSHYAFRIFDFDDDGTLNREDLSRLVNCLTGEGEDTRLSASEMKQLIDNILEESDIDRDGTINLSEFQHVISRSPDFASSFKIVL
Ubiquitin carboxyl-terminal hydrolase 1 (Homo sapiens), sequence (O94782 whole entry, looked up): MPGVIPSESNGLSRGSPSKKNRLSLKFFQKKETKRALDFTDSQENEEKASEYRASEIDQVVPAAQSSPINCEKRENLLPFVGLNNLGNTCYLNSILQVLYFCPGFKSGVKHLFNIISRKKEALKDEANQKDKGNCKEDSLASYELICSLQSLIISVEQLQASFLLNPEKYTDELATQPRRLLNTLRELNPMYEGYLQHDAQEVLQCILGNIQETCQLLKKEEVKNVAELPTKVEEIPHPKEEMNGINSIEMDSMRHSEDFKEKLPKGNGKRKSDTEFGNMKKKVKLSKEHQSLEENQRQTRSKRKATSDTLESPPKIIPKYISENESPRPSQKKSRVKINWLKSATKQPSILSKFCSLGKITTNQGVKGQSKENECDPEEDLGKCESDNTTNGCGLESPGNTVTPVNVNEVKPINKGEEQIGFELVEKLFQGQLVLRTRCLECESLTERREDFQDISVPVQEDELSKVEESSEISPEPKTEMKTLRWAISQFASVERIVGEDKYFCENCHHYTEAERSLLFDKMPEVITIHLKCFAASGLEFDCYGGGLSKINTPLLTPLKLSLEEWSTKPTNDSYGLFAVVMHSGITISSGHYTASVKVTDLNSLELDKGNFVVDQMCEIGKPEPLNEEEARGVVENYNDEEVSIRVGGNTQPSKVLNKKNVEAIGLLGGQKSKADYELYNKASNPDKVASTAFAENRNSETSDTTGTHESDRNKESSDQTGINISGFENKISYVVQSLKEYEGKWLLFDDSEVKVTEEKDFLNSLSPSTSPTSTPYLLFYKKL

Take `CC(C)(C)c1ccc(S(=O)(=O)c2cnc(SCC(=O)Nc3ccc4c(c3)OCCO4)[nH]c2=O)cc1`: the Potency in assay [1] is 7.08 µM (active); in assay [3] it was 6.31 µM (active); in assay [4] it was 316 µM (active); in [5], 31.6 µM (active). In addition, the Potency result in [2] and in assay [6] was “inactive” in each case.
Take `O=C(Nc1ccc(C(=O)OCc2cc(=O)n3nc(C4CC4)sc3n2)cc1)c1cccc(F)c1`: the Potency entry in [1] and in assay [3] was “inactive” in each case.
Regarding `Cc1oc2c(cc(NS(=O)(=O)c3ccc(Br)cc3)c3ccccc32)c1C(=O)OCc1ccccc1`, the Potency in assay [1] was 31.6 µM (active); in [3], 39.8 µM (active); in assay [5], 63.1 µM (active). For the same molecule, in [2], the Potency entry is “inactive”.
`COc1ccc2c(c1)Oc1nc(-c3ccc(C)s3)nc(SCC(=O)Nc3cccc(C(=O)O)c3)c1C2`: the Potency in assay [1] is 5.01 µM (active); in [3], 5.62 µM (active). The Potency result in [2] and in assay [6] was “inactive” in each case. In addition, the outcome in assay [7] was inactive.
Regarding `CCOC(=O)c1ccc(N2C(=O)c3n[nH]c(-c4cccs4)c3C2c2ccc(C(C)(C)C)cc2)cc1` (stereo not given), the values for the Potency in assay [1] and in assay [3] were 20 µM (active) and 15.8 µM (active), respectively. Further, the Potency result in assay [4] was “inactive”.
For the molecule `O=c1c(O)cc(C2Oc3cc(O)cc(O)c3CC2O)cc2c(C3Oc4cc(O)cc(O)c4CC3O)cc(O)c(O)c12` (stereo not given), the Potency in assay [8] was 15.8 µM (active); in [13] it was 35.5 µM (active); in [1] it was 12.6 µM (active); in [3] it was 20 µM (active); in assay [4] it was 7.94 µM (active). The Potency result in assay [9], in assay [2] and in assay [5] was “inactive” throughout. In addition, the molecule was called inactive in assay [10] and in assay [11]. In addition, the activity change, negative = inhibition in [12] (at 57.5 µM (top of the series)) is 11.1% (inactive). Also, the max response in assay [12] (measured here: cell count channel max response) was found to be 13.9%; in [12] (measured here: lipid channel max response) it was 27.3%.
On to `CCS(=O)(=O)c1cccc(C(=O)Nc2ccc(-c3nc4ccccc4s3)c(O)c2)c1`, for which the Potency in assay [1] was 25.1 µM (active); in assay [3], 15.8 µM (active); in [5] it was 14.1 µM (active). Further, in [6], the Potency entry was “inactive”.
On to `COc1ccc2cc(C(C)C(=O)O)ccc2c1` (stereo not given), for which the result in [10] and in assay [11] was inactive. For the same molecule, the Potency result in [14] is “inactive”.

(Values after PubChem BioAssay (NCATS).)
